Growth data for 40 compounds are collected here from PubChem BioAssay (NCI).

Molecules are shown by their SMILES. This is part of a sample that, as a whole, favours compounds with a hit. Of some 83,000 tested, about 20% had one in any assay.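 Treatment: one concentration, 48 hours, 96-well format. Scoring: percent growth, with anything below 10 considered active.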 Active and inactive are the calls of the source.

One assay relates to CCRF-CEM leukemia. Kind of assay: NCI-60 one-dose screen, 48 h (100 = growth as untreated, 0 = no growth, -100 = all killed). Conditions: 10 µM unless noted.
Regarding `Cc1ccc(CNc2c3ccccc3nc3ccccc23)cc1`, the growth was 20.9% (inactive).

With `Cc1ccnc(Nc2ccc([N+](=O)[O-])c(NCCN3CCOCC3)n2)c1`, the growth is 7.5% (active).

Regarding `CSc1nn2c(-c3ccc4ccccc4c3)ccnc2c1C#N`, the growth was 41% (inactive).

For the compound `COc1cc2nc3sc(C(=O)Nc4ccc(C(=O)OC(C)C)cc4)c(C(=O)Nc4ccc(Cl)cc4C)n3c(=O)c2cc1OC`, the growth was 23.6% (inactive).

With `COC(=O)/C=C1/SC(=Nc2ccc([N+](=O)[O-])cc2)N(CCc2c[nH]c3ccc(O)cc23)C1=O`, the growth is 10.9% (inactive).

`O=S1(=O)C=C(c2ccccc2)C(c2ccccc2)=C1`: the growth is 2.77% (active).

As to `O=C(O)COc1ccc(Cl)c(Cl)c1`, the growth is 100% (inactive).

In the case of `O=C1/C(=C/c2ccccn2)NC(=S)N1c1ccccc1Cl`, the growth was 9.35% (active).

Consider `CCS/C(Nc1ccccc1)=C(\C#N)C(=O)Nc1ccc(OC)cc1`, for which the growth was 8.29% (active).

Turning to `COc1ccc(C(=O)N2c3ccccc3Sc3ccccc32)c(C(F)(F)F)c1`, the growth is 22.4% (inactive).

With `Cc1ccc(-c2csc(NC(=O)c3ccccc3CN3C(=O)c4ccccc4C3=O)n2)cc1`, the growth was 102% (inactive).

For `CNC(=O)c1cc(Oc2cccc3nc(NC(=O)Nc4cc(C(F)(F)F)ccc4Cl)ccc23)ccn1`, the growth was 80.8% (inactive).

In the next assay the test system is MOLT-4 leukemia. The assay is described as above. Conditions: 10 µM unless noted.
As for `CC(=O)OC[C@]12CC[C@@H]([C@@H](C)c3nnc(-c4ccncc4)o3)[C@@H]1[C@H]1CC[C@@H]3[C@@]4(C)CC[C@H](OC(C)=O)C(C)(C)[C@@H]4CC[C@@]3(C)[C@]1(C)CC2`, the growth is 57.2% (inactive).

Turning to `CN(Cc1ccccc1)c1nc(Cl)c(C2CC(c3ccccc3)=NN2c2ccccc2)s1` (configuration not stated), the growth is 97.1% (inactive).

Take `CSc1nc(C)c([N+](=O)[O-])c(N)n1`: the growth was 93.4% (inactive).

On to `CN1CCN(Cc2ccc(NC(=O)c3cncc(C#Cc4cnc(N)c5ccc(F)cc45)c3)cc2C(F)(F)F)CC1`, for which the growth is 13.1% (inactive).

For the compound `CN1CCN(C(=O)[C@@]2(C)CC[C@]3(C)CC[C@]4(C)C(=CC[C@@H]5[C@@]6(C)CCC(=O)NC(C)(C)[C@@H]6CC[C@]54C)[C@@H]3C2)CC1`, the growth is 15.8% (inactive).

Consider `COc1ccc(/C=C2\CN(C(=O)C(Cl)Cl)C/C(=C\c3ccc(OC)cc3)C2=O)cc1`, for which the growth is 5.42% (active).

`O=C(NNc1cnccn1)c1nc2cc(F)ccc2n2cccc12`: the growth was 5.91% (active).

`COc1cc(/C=C2\CN(S(=O)(=O)c3ccccc3)C/C(=C\c3cc(CN4CCCCC4)c(O)c(OC)c3)C2=O)cc(CN2CCCCC2)c1O`: the growth was -20.6% (active).

`COc1ccc(/C=C/C(c2cc(OC)c(OC)c(OC)c2)n2ccnc2)cc1O` (configuration not stated): the growth is 31.9% (inactive).

On to `C/C=C(/C)n1cnc2c(Nc3ccccn3)nc(Cl)nc21`, for which the growth was 100% (inactive).

With `Oc1ccc(/C=C/c2ccc(O)cc2)cc1`, the growth was 74.9% (inactive).

`C#CCOc1cccc(-c2ncnc3cc(NC(=O)C=C)ccc23)c1`: the growth was 30.8% (inactive).

Consider `CCOC(=O)c1nn(CC(O)c2ccccc2)c(NC(=O)Nc2cccc(F)c2)c1C` (configuration not stated), for which the growth is 99.2% (inactive).

For the compound `O=C(N/N=C\c1ccccc1S(=O)(=O)O)N/N=C/c1ccccc1S(=O)(=O)O`, the growth was 92.3% (inactive).

As to `CC[C@]12C=CCN3CC[C@@]4(c5ccc(OC)cc5N(C)[C@H]4[C@@](O)(C(=O)OC)[C@@H]1OC(=O)CCC[P+](c1ccccc1)(c1ccccc1)c1ccccc1)[C@@H]32`, the growth was 5.41% (active).

On to `CCCn1nc(C(=O)N(C)Cc2ccccc2)c2c1CCC(N1CCc3ccccc31)C2` (configuration not stated), for which the growth was 89.9% (inactive).

As to `C=C1C(=O)O[C@H]2[C@H]1CC/C(COC(=O)/C=C\C(=O)NCc1ccc(Cn3c(=O)sn(CCCl)c3=O)cc1)=C\CC[C@@]1(C)O[C@@H]21`, the growth is 35.1% (inactive).

With `COC(=O)c1ccc(NC(=O)Nc2ccc(C(=O)OC)cc2)cc1`, the growth is 79.9% (inactive).

Turning to `O=C(O)c1cn(C2CC2)c2cc(N3CCN(C(=O)Nc4nc(-c5ccc(Br)cc5)cs4)CC3)c(F)cc2c1=O`, the growth was 8.35% (active).

Consider `NC(=O)c1c(NC(=O)c2cccc(C(F)(F)F)c2)sc2c1CCC(=O)C2`, for which the growth was -18.1% (active).

As for `CC1=C(C(=O)Nc2ccccc2)C(c2ccc3c(c2)OCO3)NC(=S)N1` (configuration not stated), the growth was 112% (inactive).

With `NS(=O)(=O)c1ccc(-c2cc(-c3nnc(SCC(=O)Nc4ccc(C(=O)/C=C/c5ccc(Cl)cc5)cc4)n3-c3ccccc3)c3ccccc3n2)cc1`, the growth was 68.5% (inactive).

Regarding `COC(=O)c1cc(Br)ccc1O`, the growth is 103% (inactive).

As for `C=C1C(=O)O[C@H]2[C@H]1CC/C(COC(=O)/C=C/C(=O)OC/C1=C/CC[C@@]3(C)O[C@H]3[C@H]3OC(=O)C(=C)[C@@H]3CC1)=C\CC[C@@]1(C)O[C@@H]21`, the growth was 7.58% (active).

With `CNC1=CC(=O)c2c(C(=O)OC)c(C)[n+]([O-])c(C)c2C1=O`, the growth was 95.6% (inactive).

As to `O=C(Nc1ncccc1OCc1ccccc1)NC1CCCCCC1`, the growth was 78.7% (inactive).

As to `O=C1/C(=C\c2cccc3nccnc23)SC(=S)N1CCc1ccc(O)cc1`, the growth is 93.1% (inactive).

On to `O=C1/C=C/[C@@H](O)[C@@H]2C[C@@H](O)C[C@H]2/C=C/CCC[C@@H](O)CCO1`, for which the growth was 106% (inactive).

Consider `Cc1ccc(CNc2c3ccccc3nc3ccccc23)cc1`, for which the growth is 4.29% (active).

Regarding `Cc1ccnc(Nc2ccc([N+](=O)[O-])c(NCCN3CCOCC3)n2)c1`, the growth is 11.7% (inactive).

`CSc1nn2c(-c3ccc4ccccc4c3)ccnc2c1C#N`: the growth was 28.5% (inactive).

On to `COc1cc2nc3sc(C(=O)Nc4ccc(C(=O)OC(C)C)cc4)c(C(=O)Nc4ccc(Cl)cc4C)n3c(=O)c2cc1OC`, for which the growth was 52.8% (inactive).

With `COC(=O)/C=C1/SC(=Nc2ccc([N+](=O)[O-])cc2)N(CCc2c[nH]c3ccc(O)cc23)C1=O`, the growth was 10.9% (inactive).

For `O=S1(=O)C=C(c2ccccc2)C(c2ccccc2)=C1`, the growth is 1.8% (active).

Consider `O=C(O)COc1ccc(Cl)c(Cl)c1`, for which the growth was 101% (inactive).

As to `O=C1/C(=C/c2ccccn2)NC(=S)N1c1ccccc1Cl`, the growth was 33.4% (inactive).

For `CCS/C(Nc1ccccc1)=C(\C#N)C(=O)Nc1ccc(OC)cc1`, the growth is 10.1% (inactive).

In the case of `COc1ccc(C(=O)N2c3ccccc3Sc3ccccc32)c(C(F)(F)F)c1`, the growth was 15.1% (inactive).

For `Cc1ccc(-c2csc(NC(=O)c3ccccc3CN3C(=O)c4ccccc4C3=O)n2)cc1`, the growth is 93.4% (inactive).

For the compound `CNC(=O)c1cc(Oc2cccc3nc(NC(=O)Nc4cc(C(F)(F)F)ccc4Cl)ccc23)ccn1`, the growth was 89.5% (inactive).
